This is a sample that favours compounds with a hit; in the whole collection about 27% have one here.
Cav3 T inh: Cav3.2 calcium influx blockers – cell-based, Fluo-4 calcium fluorescence, FDSS, MLSMR library, primary screen; Voltage-dependent T-type calcium channel subunit alpha-1H (Homo sapiens), O95180; Cav3.2-expressing cells; hits give low values; B-score at 10 µM; 100,000 tested, 4% active; AID 449739, 2010;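 active = single-dose well whose peak fluorescence ratio is a statistical outlier from its plate by either plate-standardised score or position-corrected B-score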
CYP2C9 inhib: blockers of cytochrome P450 2C9 activity – biochemical, luminescence, ADME assay, primary screen; P11712; CYP2C9 Supersomes, luciferin-H conversion; inhibition, % at 5 µM; 96,000 tested, 20% active; AID 777, 2007;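 active = blocking of liver enzyme CYP2C9 beyond about 50% at 5 µM, limit read from the data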
CYP2C19 inhib: blockers of cytochrome P450 2C19 activity – biochemical, luminescence, ADME assay, primary screen; P33261; inhibition, % at 5 µM; AID 778, 2007; CYP2C19 Supersomes, luciferin-H EGE luminescence, 30 min; 96,000 tested, 21% active;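 active = CYP2C19 inhibition above a set limit at 5 µM in the primary screen, cut at about 50% in these data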;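 also: plate controls were negative control wells for no effect and 2.5 mM tranylcypromine positive control for full effect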
Target sequence (P33261 whole entry, looked up): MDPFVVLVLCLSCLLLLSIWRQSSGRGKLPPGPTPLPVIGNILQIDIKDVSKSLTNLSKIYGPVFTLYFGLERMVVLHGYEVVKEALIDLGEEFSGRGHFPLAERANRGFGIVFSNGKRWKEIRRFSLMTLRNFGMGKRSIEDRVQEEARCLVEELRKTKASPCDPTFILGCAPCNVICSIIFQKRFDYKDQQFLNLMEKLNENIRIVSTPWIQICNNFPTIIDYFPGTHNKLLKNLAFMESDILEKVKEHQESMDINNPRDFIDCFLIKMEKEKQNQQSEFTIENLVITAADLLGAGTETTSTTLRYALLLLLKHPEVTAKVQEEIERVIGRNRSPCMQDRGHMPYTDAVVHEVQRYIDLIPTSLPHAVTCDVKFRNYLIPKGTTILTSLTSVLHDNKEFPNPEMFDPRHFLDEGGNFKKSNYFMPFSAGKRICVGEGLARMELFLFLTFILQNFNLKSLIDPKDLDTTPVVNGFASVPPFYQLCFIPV
CYP2C9 activ: human CYP2C9 activators, primary screen, biochemical, luminescence. recombinant CYP2C9, luciferin-H conversion; hits give high values; factor 1 = untreated enzyme, 0 = blocked. 96,000 tested, 1.4% active. Cytochrome P450 2C9 (Homo sapiens), P11712. activation factor at 5 µM;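 active = activation factor of 2 or more for CYP2C9 at a 5 µM dose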;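 also: 0 = sulfaphenazole-blocked wells and 1 = vehicle-only wells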
CYP2C19 activ: human CYP2C19 activators, primary screen, biochemical, luminescence; recombinant CYP2C19, luciferin-H EGE luminescence; hits give high values; 0 = fully inhibited enzyme, 1 = untreated enzyme; activation factor at 5 µM; 96,000 tested, under 10 active;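 active = activation factor of at least 2 at 5 µM in the primary screen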;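 also: 0 = wells with 2.5 mM tranylcypromine and 1 = vehicle-only wells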
Numbers without * were called inactive; . = no result shown.

SMILES	Cav3 T inh	CYP2C9 inhib	CYP2C19 inhib	CYP2C9 activ	CYP2C19 activ
Cc1cc(OCC(=O)Nc2ccc3c(c2)OCCO3)ccc1Cl	-1	15	17	0.9	0.8
O=C(CSc1ccccc1)NCc1ccco1	0.85	.	.	.	.
Cc1cc(CCN2CCC(=O)NC2=O)ccc1OC(C)C	0.22	7	51*	0.9	0.5
O=C(c1cc2ccccc2oc1=O)N(Cc1ccccc1)Cc1ccc2c(c1)OCO2	-6.1*	.	.	.	.
CCc1nnc(NC(=O)C(C)N2C(=O)C3C4C=CC(C4)C3C2=O)s1 (stereo unspecified)	0.77	3	-16	1	1.2
COc1ccc(CCNC(=O)c2n[nH]c(=O)c3ccccc23)cc1	-1.4	5	-2	1	1
COC(=O)c1ccc(NC(=O)c2cccc(Cl)c2)o1	-0.029	25	18	0.7	0.8
Cc1ccc(C(=O)CSc2n[nH]c(C)n2)cc1	0.2	-15	52*	1.1	0.5
COc1ccc(Cn2c3nc4ccccc4nc3c3c(=O)n(Cc4ccco4)cnc32)cc1	.	62*	32	0.4	0.7
CC(C)(C)c1ccc(OC(=O)Cn2c(C(F)(F)F)nc3ccccc32)cc1	.	16	9	0.8	0.9
COC(=O)CSc1nnc(-c2ccc(S(=O)(=O)N3CCCCC3)cc2)o1	0.25	64*	38	0.4	0.6
COc1cc2c(cc1OC)C1=NC(=O)CN1C(SCc1ccccc1)=N2	.	-10	-11	1.1	1.1
COc1ccc(NC(=O)/C(Cl)=C(/Cl)S(=O)(=O)Cc2ccc(C)cc2)cn1	0.46	53*	36	0.5	0.6
CCOc1ccc(Cl)cc1S(=O)(=O)n1nnc2ccccc21	-3.3	-104	98*	2*	0
O=C(CCCn1c(=S)[nH]c2ccsc2c1=O)NCc1ccco1	0.19	16	8	0.8	0.9
COc1ccc(NC2CC(=O)NC2=O)cc1 (stereo unspecified)	0.2	-2	-9	1	1.1
CCNC(=O)/C(=C/c1ccc2c(c1)OCO2)NC(=O)c1ccc(Br)cc1	-0.83	26	32	0.7	0.7
O=C(CSc1n[nH]c(-c2ccncc2)n1)NC1CCS(=O)(=O)C1 (stereo unspecified)	0.36	72*	13	0.3	0.9
O=C(CCc1ccccc1)NNC(=S)NC(=O)c1ccc(Cl)cc1	-3.7*	43	20	0.6	0.8
CC(=O)c1cccc(NC(=O)c2ccc(N(Cc3ccccc3C)S(C)(=O)=O)cc2)c1	-2.6	.	.	.	.
NS(=O)(=O)c1cc(C(=O)N2CCc3ccccc32)c(Cl)cc1Cl	0.82	32	4	0.7	1
Cc1ccc(C(c2nnnn2CCc2ccccc2)N2CCSCC2)cc1 (stereo unspecified)	.	8	25	0.9	0.7
CCc1nnc(NC(=O)c2cc(-c3ccccc3)nn2-c2ccccc2)s1	-3.5	7	6	0.9	0.9
CCN(CC)S(=O)(=O)c1cc(C(=O)Nc2nncs2)c(Cl)cc1Cl	0.57	17	0	0.8	1
Cc1nc2cc(-c3ccc(Cl)cc3)nn2c(C)c1CCC(=O)NC(C)c1ccc2c(c1)OCCO2 (stereo unspecified)	-3.3	.	.	.	.
SMILES	Cav3 T inh	CYP2C9 inhib	CYP2C19 inhib	CYP2C9 activ	CYP2C19 activ
CCCNCc1cc(OC)c(OCCC)cc1Cl	1.4	.	.	.	.
COc1ccc(OC)c(S(=O)(=O)Nc2cc(Cl)cc(Cl)c2)c1	-2.5	.	.	.	.
CCOc1cc(/C=N/NC(=O)c2ccncc2)ccc1OC(=O)c1ccc([N+](=O)[O-])cc1	0.025	9	-3	0.9	1
COc1ccccc1CC(=O)NCc1ccc2c(c1)OCO2	-0.21	4	90*	1	0.1
CCOC(=O)c1sc(NC(=O)CCN2C(=O)c3cccc([N+](=O)[O-])c3C2=O)c(C(=O)OCC)c1C	-1.4	57*	49	0.4	0.5
Cc1cc(C(=O)OCCN2C(=O)c3ccccc3C2=O)c2ccccc2n1	-0.24	75*	68*	0.2	0.3

Compound activity deposited in PubChem by several laboratories.
